HSP90 inh – HSP90 refolding inhibition in rabbit reticulocyte lysate; luciferase refolding luminescence, 3 h; inhibition, % at 5.6 µM; 0.91% of 290,000 active;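 active = inhibition above the screen-wide mean plus 3 SD, computed separately per campaign, cut at about 16% in these data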;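 note: 0% = DMSO wells and 100% = 60 µM geldanamycin wells; inhibitors lower the luminescence because luciferase stays unfolded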
p-CIP stab down – lowers stability of the mouse p/CIP coactivator protein | Q05BA5 | F442A p/CIP-EGFP cells, EGFP fluorescence, 16 h | decrease of EGFP signal, % at 10 µM | 0.01% of 290,000 active;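 active = EGFP signal decrease of at least 30% at 10 µM or well 3 SD below plate mean, unless failing retest; inactive = the rest, including hits failing retest or dose response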
Target sequence (Q05BA5 1-1403): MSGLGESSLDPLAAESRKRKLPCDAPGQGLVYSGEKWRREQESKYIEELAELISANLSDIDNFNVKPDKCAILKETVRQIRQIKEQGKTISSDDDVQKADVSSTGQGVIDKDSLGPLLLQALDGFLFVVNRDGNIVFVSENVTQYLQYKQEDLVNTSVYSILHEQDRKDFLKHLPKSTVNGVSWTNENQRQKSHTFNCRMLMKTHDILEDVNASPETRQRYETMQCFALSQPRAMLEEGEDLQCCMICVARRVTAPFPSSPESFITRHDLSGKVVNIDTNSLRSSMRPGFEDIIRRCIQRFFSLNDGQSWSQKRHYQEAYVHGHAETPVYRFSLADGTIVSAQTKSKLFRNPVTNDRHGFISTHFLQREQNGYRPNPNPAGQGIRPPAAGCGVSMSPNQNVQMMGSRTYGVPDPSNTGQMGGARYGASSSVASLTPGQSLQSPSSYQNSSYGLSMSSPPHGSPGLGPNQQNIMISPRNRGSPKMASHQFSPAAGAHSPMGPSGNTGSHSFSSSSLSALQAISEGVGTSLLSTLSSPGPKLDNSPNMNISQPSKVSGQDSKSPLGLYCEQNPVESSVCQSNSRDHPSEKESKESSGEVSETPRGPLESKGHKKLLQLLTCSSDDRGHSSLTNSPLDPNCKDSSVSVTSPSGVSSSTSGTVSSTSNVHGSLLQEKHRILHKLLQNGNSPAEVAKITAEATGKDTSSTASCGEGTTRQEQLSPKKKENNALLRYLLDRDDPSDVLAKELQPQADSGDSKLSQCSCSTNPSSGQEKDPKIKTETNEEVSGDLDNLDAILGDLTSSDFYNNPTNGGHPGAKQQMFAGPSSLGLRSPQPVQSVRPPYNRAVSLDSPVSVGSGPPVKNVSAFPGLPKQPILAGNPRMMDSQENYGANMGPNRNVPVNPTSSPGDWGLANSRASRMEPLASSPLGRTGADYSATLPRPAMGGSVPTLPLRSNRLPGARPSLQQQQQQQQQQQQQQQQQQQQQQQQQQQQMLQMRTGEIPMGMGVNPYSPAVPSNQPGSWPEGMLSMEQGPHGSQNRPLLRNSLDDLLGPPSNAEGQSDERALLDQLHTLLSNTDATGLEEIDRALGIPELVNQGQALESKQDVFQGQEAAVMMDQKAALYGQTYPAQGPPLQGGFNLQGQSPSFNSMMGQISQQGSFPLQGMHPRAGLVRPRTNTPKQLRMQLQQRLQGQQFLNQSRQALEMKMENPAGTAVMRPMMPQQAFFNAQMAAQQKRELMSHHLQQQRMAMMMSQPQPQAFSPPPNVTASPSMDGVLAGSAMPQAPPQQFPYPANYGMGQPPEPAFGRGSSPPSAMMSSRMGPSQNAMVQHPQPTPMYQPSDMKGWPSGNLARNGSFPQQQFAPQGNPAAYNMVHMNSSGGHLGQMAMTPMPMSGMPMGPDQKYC
HSF-1 act – increases HSF-1 driven luciferase reporter signal. NIH3T3-HGL HSF-1 luciferase reporter, MG132, 8 h; 100% = twice DMSO control signal. activation, % at 9 µM. 1.7% of 300,000 active. AID 504408;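 active = mean replicate activation of at least 50% with a set share of replicates each reaching 50%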;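 note: 0% = median of the neutral control wells and 100% = twice that signal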
HSF1 inhib – HSF1 inhibition; activity change, negative = inhibition, % at 7.5 µM (by protocol); NIH3T3-HGL HSE-luciferase, MG132-induced, luminescence 8 h; stronger effect = lower value; 0.77% of 300,000 active;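 active = more than half of replicate wells show activity change below -50%, luminescence cut by over half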;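 note: luciferase reports HSF-1 transcriptional activity via heat shock element; 0% = median of DMSO wells and -100% = zero luminescence signal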
NALP1 yeast inh – NALP1 inhibition. S. cerevisiae NALP1/ASC/caspase-1 growth, X-gal OD620, 72 h. inhibition, % at 10 µM. 0.61% of 280,000 active. AID 2071; in the data active = inhibition mostly above about 24%, no sharp cut-off; inactive = mostly below about 32%
Hsp70 act – transcriptional activators of Hsp70 | HeLa Hsp70 promoter luciferase reporter, luminescence; scaled: vehicle 0, proteasome-inhibitor control 100% | activation, % at 10 µM | 0.04% of 200,000 active;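 active = activation above the mean across all tested compounds plus 3 SD, cutoff set per campaign, cut at about 5.5% in these data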;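 note: 100% = MG132 at 30 µM as the positive control and 0% = DMSO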
Starred values were filed as active, the others as inactive; . = not tested or not shown. Only some compounds are listed: those with a hit (about 3.8% of all), similar ones and a draw of the others.

SMILES | HSP90 inh | p-CIP stab down | HSF-1 act | HSF1 inhib | NALP1 yeast inh | Hsp70 act
COc1cccc(-c2nnc(-c3ccc(C(F)(F)F)cc3)o2)c1 | -2 | -8 | 26 | 17 | -40 | 0
O=C(NC(=O)c1ccccc1)Nc1cccc(S(=O)(=O)N2CCCCC2)c1 | 1 | 0 | -2 | 0 | 11 | .
COc1ccc(C(=O)/C=C/c2ccccc2)c(OC)c1 | 1 | -12 | 62* | 34 | -1 | 0
COc1ccc(OC)c(C(=O)NC(CC(N)=O)c2ccc(N3CCC(Cc4ccccc4)CC3)c([N+](=O)[O-])c2)c1 (configuration not stated) | 0 | -9 | 5 | -2 | 30 | .
Cc1cccc(NC(=O)C2SC(=Nc3c(C)cccc3C)C(C(=O)N3CCOCC3)=C2N)c1 (configuration not stated) | 1 | 2 | -71 | -72* | 27 | 0
CSCCC(NC(=O)c1ccc(Cl)cc1Cl)C(=O)OC1CCCCC1=O (configuration not stated) | . | . | 3 | 3 | . | .
CCOc1ccc(OCCC(=O)OCC(=O)N2CCN(S(=O)(=O)c3ccc(Cl)cc3)CC2)cc1 | 5 | -17 | 87* | 62 | 2 | .
Cc1cccc(NC(=O)c2ccc3c(c2)OCCO3)c1C | 4 | -17 | 50 | 20 | 18 | .
O=C(NC1CCCCC1)C(c1cccnc1)N(C(=O)c1csnn1)c1ccccc1 (configuration not stated) | -2 | 2 | 19 | 1 | -3 | .
NC(=O)c1ccsc1NC(=O)COC(=O)CSc1ccc(Cl)cc1 | 4 | -1 | 5 | 2 | 7 | 0
CCN(CC)CCCN(Cc1cc2ccc(C)c(C)c2[nH]c1=O)C(=O)NC1CCCCC1 | -1 | 2 | 10 | 1 | 23* | 1
O=C(O[C@@H]1OC2COC(=O)c3cc(O)c(O)c(O)c3-c3c(cc(O)c(O)c3O)C(=O)O[C@@H]([C@H]1O)[C@@H]2O)c1cc(O)c(O)c(O)c1 | 3 | 1 | -8 | -4 | 21 | 0
CN(C)c1ccc(-c2nn3c(-c4cccnc4)nnc3s2)cc1 | . | -14 | 10 | 1 | 0 | .
CN(c1ccc(OCC(=O)Nc2ccc3[nH]c(=O)[nH]c3c2)cc1)S(=O)(=O)c1ccc(Cl)cc1 | 1 | -8 | -2 | -4 | 42* | 0
Cc1ccc(C(=O)/C=C/c2ccc3c(c2)OCO3)o1 | -1 | -8 | 60* | 41 | 53 | 0
CC(OC(=O)CN1C(=O)NC2(CCCC2)C1=O)C(=O)c1ccccc1 (configuration not stated) | . | . | -76 | -70* | . | .
Cc1ccc(O)c(-c2cc(C(F)(F)C(F)F)[nH]n2)c1 | -1 | 3 | 80* | 50 | -3 | 0
CCOC(=O)c1sc(NC(=O)c2ccc(S(=O)(=O)N(C)C)cc2)cc1C | -1 | -2 | 2 | 2 | 41* | 0
Cc1ccc(C(C[N+](=O)[O-])c2c(C)[nH]n(-c3ccccc3)c2=O)cc1 (configuration not stated) | 2 | -10 | -23 | -19 | 105* | 0
O=C(Nc1ccc2nc3n(c(=O)c2c1)CCCC3)c1ccccc1F | -2 | -5 | 10 | 1 | 4 | .
O=C(NC1CCCC1)C(c1ccccc1)N(C(=O)c1csnn1)c1ccccc1F (configuration not stated) | -4 | 8 | 11 | 4 | 8 | .
CC1CCCN(C(=O)CCNS(=O)(=O)c2ccc3c(c2)c(=O)n(C)c(=O)n3C)C1 (configuration not stated) | 0 | 2 | -8 | 4 | 24 | .
Cc1cc(C)cc(NC(=O)CN2C(=O)NC(C)(c3ccccc3)C2=O)c1 (configuration not stated) | 0 | -5 | 86* | 39 | 15 | 0
Cc1ccc(OCC(=O)Nc2ccc3c(c2)nc(CCN2CCOCC2)n3C)cc1 | 0 | -2 | 32 | 25 | 0 | 0
COc1cccc(NC(=O)c2sc3nc4n(c(=O)c3c2C)CCC4)c1 | -8 | -3 | 42 | 30 | 6 | .
Cc1cccc(OCC(=O)Nc2ccc3c(c2)nc(CCN2CCCCC2)n3C)c1 | -1 | -1 | 84* | 84 | 15 | .
O=C(COC(=O)/C=C/c1ccc([N+](=O)[O-])cc1)NCc1ccco1 | 3 | 0 | 0 | -4 | 26 | .
COc1ccc(CNC(=O)CNS(=O)(=O)c2cccc(C#N)c2)cc1OC | 1 | -11 | -10 | -2 | 6 | .

Bioassay records: PubChem BioAssay, several laboratories
